GALK inhibitor – inhibitors of human galactokinase (GALK) | P51570 | recombinant GALK, Kinase-Glo ATP luminescence, 1 h | Potency, µM (titrated, usually from 57.5 µM), without a hit: top-dose activity, negative = inhibition, most hits filed as inhibitors | 44,000 tested, under 10 active;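 also: plate controls were full GALK reaction for no effect and reaction lacking GALK for full effect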
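Compounds were pinned into ATP buffer, then GALK-galactose mix was added (final 5 nM enzyme, 35 uM ATP, 100 uM galactose, pH 8.0). After 1 h at room temperature, Kinase-Glo Plus was added and luminescence read.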
TSG101-PTAP inh – inhibitors of HIV-1 PTAP binding to human TSG101, validation | Fluorescence polarization, FITC-PTAP peptide/Tsg101, 20 min | Potency, µM (series often up to 115 µM), usual class: inhibitors | 44,000 tested, under 10 active | Q99816; also: potency is read from the fitted curve at half-maximal effect; 0% is about no effect
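Fluorescence polarization: Tsg101 binding domain (10 uM final) in 10 mM HEPES pH 7.5, 0.15 M NaCl, 0.01% Tween 20, 3 mM EDTA, 0.1 mM TCEP; compounds pinned; FITC-PTAP peptide 50 nM final; 20 min, r.t.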
DRV1 agonist – agonists of human resolvin D1 receptor DRV1 (GPR32); CHO-K1 GPR32 beta-arrestin PathHunter luminescence, 90 min; zero percent set by DMSO-only wells; activation, % at 76.9 µM; 48,000 compounds, 2.5% hits;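 active = activation of at least 60% and not above a set upper limit, about 1 call in 100 departs from these limits; inconclusive = activation of 40% to 60%, or above that upper limit; inactive = activation under 40%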; also: 0% is about no effect
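Cells are plated overnight, treated with compounds in DMSO for 90 minutes at 37 °C, and developed with PathHunter detection reagent for 1 hour before luminescence is read; signal reflects beta-arrestin binding to GPR32 in engineered CHO-K1 cells.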
FH mod – Identification of activators of human fumarate hydratase by quantitative high-throughput screening; FH coupled MDH/diaphorase resazurin fluorescence, 15 min; Potency, µM (doses to about 79.9 µM), without a hit: top-dose activity change, negative = inhibition, most hits filed as inhibitors; 54,000 compounds, 0.22% hits; AID 1347055, 2019; also: potency is read from the fitted curve at half-maximal effect; % is scaled to controls: 0 for no effect and ±100 for the full control effect; the screen sought activators but most active calls are inhibition curves; nearly all actives have a fitted effect of over 45% in size
B2AR arrestin ag – agonists recruiting beta-arrestin to human beta2-adrenergic receptor. P07550. HTLA Tango cells, beta-arrestin recruitment, luciferase luminescence, 18 h. Potency, µM (series often up to 46.1 µM), usual class: activators. 44,000 tested, under 10 active;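 also: potency is read from the fitted curve at half-maximal effect; 0% = DMSO and full agonism = EC100 isoproterenol or metaproterenol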
Target sequence (P07550 whole entry, looked up): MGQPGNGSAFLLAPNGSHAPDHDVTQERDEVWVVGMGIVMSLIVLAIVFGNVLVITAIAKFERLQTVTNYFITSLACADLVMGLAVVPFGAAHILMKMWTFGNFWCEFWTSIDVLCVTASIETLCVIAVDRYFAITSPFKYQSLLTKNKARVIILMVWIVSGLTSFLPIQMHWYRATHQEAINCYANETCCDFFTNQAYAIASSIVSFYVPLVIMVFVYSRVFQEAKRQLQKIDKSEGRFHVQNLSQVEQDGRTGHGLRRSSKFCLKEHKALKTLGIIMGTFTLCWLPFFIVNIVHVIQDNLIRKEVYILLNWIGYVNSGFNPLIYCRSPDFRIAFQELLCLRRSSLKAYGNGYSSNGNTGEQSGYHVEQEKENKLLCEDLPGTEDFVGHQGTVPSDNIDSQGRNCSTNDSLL
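First, Tango cells carrying beta2-AR and beta-arrestin fusions received compound up to 46 microM. After 18 hr at 37 degrees C, luciferase substrate was added for 15 minutes, then luminescence gave %Activity for curve fitting.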
NTMT1 inhibitor – NTMT1 methyltransferase inhibition. Potency, µM (top dose mostly 114 µM), for the others: top-dose activity change, negative = inhibition, most hits filed as inhibitors. 59,000 compounds, 2.5% hits. NTMT1 MTase-Glo SAH luminescence, purified enzyme. AID 1645870. Q9BV86;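 also: potency is read from the fitted curve at half-maximal effect; plate controls were DMSO vehicle for no effect and no enzyme for full effect; nearly all actives have a fitted effect of over 65% in size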
Target sequence (Q9BV86 whole entry, looked up): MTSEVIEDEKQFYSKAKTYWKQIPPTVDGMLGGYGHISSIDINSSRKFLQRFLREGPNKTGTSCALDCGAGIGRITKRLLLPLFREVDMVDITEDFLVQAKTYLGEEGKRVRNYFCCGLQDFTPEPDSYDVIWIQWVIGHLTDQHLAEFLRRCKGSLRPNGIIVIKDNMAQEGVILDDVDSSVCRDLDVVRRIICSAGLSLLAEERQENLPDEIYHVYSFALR
The depositor's hits bear a star; i = inactive; ? = inconclusive; · = not tested or not shown; [ ] = remark or other dose. An excerpt weighted towards active compounds, which were near 3.7% of everything screened. Unless noted, calls follow the shape of the dose curve; as a rule, active = well fitted curve in the direction sought with a large enough effect; inconclusive = small, poorly fitted or top-dose-only effect, or another doubt; inactive = no such curve, though single readings can be large; an effect the other way counts as inactive or inconclusive.

SMILES	GALK inhibitor	TSG101-PTAP inh	DRV1 agonist	FH mod	B2AR arrestin ag	NTMT1 inhibitor
COc1cc(-c2nc3cccc(C)n3c2Nc2ccc3c(c2)OCCO3)ccc1O	0%	i	61*	-7%	i	0%
Cc1ccc(C(=O)Nc2cccc(O)c2)cc1S(=O)(=O)N1CCCCCC1	0%	i	82*	-26%	i	?
CCCn1ccc2c(OCC(=O)Nc3ccc(OC)c(OC)c3)cccc2c1=O	-2%	i	86*	-9%	i	14%
O=C(CN1C=NS(=O)(=O)c2ccc(C(F)(F)F)cc21)Nc1cccc(C(F)(F)F)c1	-2%	i	99*	-8%	i	10%
C[C@@H](NC(=O)/C(C#N)=C/c1ccc(O)c(O)c1)c1ccccc1	·	·	-23	·	·	·
Cc1ccc(CNC(=O)c2cc3c(s2)-c2ccccc2SC3)cc1	3%	i	-15	-25%	i	-8%
COc1ccc(NS(=O)(=O)c2ccc(C)cc2)cc1C(=O)Nc1nc(-c2ccccc2)cs1	·	·	·	·	·	18%
O=c1c2sc3ccccc3c2n(Cc2ccccc2)c(=O)n1Cc1ccccc1	6%	i	-3	-22%	i	4%
COc1cc(C(=O)O)ccc1NC(=O)[C@@H]1N[C@@H](CC(C)(C)C)[C@](C#N)(c2ccc(Cl)cc2F)[C@H]1c1cccc(Cl)c1F	·	·	·	·	·	11µM*
COc1ccc2c(CNCCc3ccco3)c(C(=O)O)n(Cc3ccc(C)cc3)c2c1	0%	i	89*	-15%	i	-1%
CCc1c(C)sc2c1CCN(Cc1cccc(OC)c1)C2c1ccccc1 (centres undefined)	-5%	i	61*	-24%	i	-24%
CC1CCCC(O)CCC/C=C/c2cc(OS(=O)(=O)O)cc(O)c2C(=O)O1 (centres undefined)	·	·	·	-1%[53.3 µM]	·	13µM*
CONC(=O)Nc1ccc(-c2sc3c(c2CN(C)Cc2ccccc2)c(=O)n(-c2ccccc2)c(=O)n3Cc2c(F)cccc2F)cc1	·	·	·	·	·	10%
C/C=C(\C)C(=O)OC1C[C@@]2(COC(C)=O)O[C@H]2/C=C\[C@@]2(C)O[C@@H]2[C@H]2OC(=O)C(COC(C)=O)=C12 (some centres undefined)	·	·	·	-10%[53.3 µM]	·	-16%[29.8 µM]
COc1cccc(NC(=O)CSc2nc3ccc(NC(=O)c4cccs4)cc3s2)c1	-6%	i	95*	-15%	i	9%
O=C(NCc1ccc(Cl)cc1)C1CCC(CNS(=O)(=O)c2ccccc2)CC1 (centres undefined)	2%	i	83*	-29%	i	-24%
COCCn1c2c([n+](Cc3cnccn3)c1C)C(=O)c1ccccc1C2=O	·	·	·	22µM*	·	?
O=c1c2ccc(C(F)(F)F)cc2nc2sc(Nc3ccc4c(c3)CCC4)nn12	·	·	·	·	·	19%
Cc1ccc(S(=O)(=O)Nc2cnccc2C(=O)NCc2ccccc2)cc1	·	·	·	·	·	2%[57.5 µM]
C[C@@H]1O[C@@H](O[C@H]2[C@H](OC(=O)[C@]34CCC(C)(C)C[C@H]3C3=CCC5[C@@]6(C)C[C@H](O)[C@H](O[C@@H]7O[C@H](CO)[C@@H](O[C@@H]8O[C@H](CO)[C@@H](O)[C@H](O)[C@H]8O)[C@H](O)[C@H]7O)[C@@](C)(CO)C6[C@H](O)C[C@@]5(C)[C@]3(C)C[C@H]4O)OC[C@H](O)[C@@H]2O)[C@H](O)[C@H](O)[C@H]1O[C@@H]1OC[C@@H](O)[C@H](O[C@@H]2OC[C@](O)(CO)[C@H]2O)[C@H]1O (some centres undefined)	·	·	·	0%[13.5 µM]	·	?
Cc1ccc(Cn2nnc(C(=O)Nc3ccc(F)c(F)c3)c2N)cc1	-1%	i	-13	-1%	i	-9%
Cc1nc(Nc2ccc(Cl)cc2)cc(-c2ccccc2)n1	0%	i	67*	?	i	8%
COc1cccc(CNc2ccc(S(=O)(=O)Nc3ccc4ccccc4c3)cc2)c1O	·	·	·	·	·	16%[57.5 µM]
CCOC(=O)c1ccc(Nc2nc3ccccc3nc2NS(=O)(=O)c2ccc(Cl)cc2)cc1	-1%	i	?	-22%	i	7%
COc1ccc(NCc2ccc(O)c3ncccc23)nc1	·	·	·	·	·	-1%
SMILES	GALK inhibitor	TSG101-PTAP inh	DRV1 agonist	FH mod	B2AR arrestin ag	NTMT1 inhibitor
COc1cccc(NC(CNS(=O)(=O)c2ccc(C)cc2)c2ccccc2)c1 (centres undefined)	6%	i	31	?	i	2%
CC(C)(C)c1ccc(/C=C/C(=O)Nc2ccc(S(N)(=O)=O)cc2)cc1	-3%	i	94*	3%	i	6%
COc1ccccc1NC(=O)c1sc2nc3c(cc2c1N)CCCCCC3	-3%	i	31	-1%	i	8%
CC#CC(=O)N1CC[C@@H](n2c(=O)n(-c3ccc(Oc4ccccc4)cc3)c3c(N)ncnc32)C1	·	·	·	·	·	71µM*
COc1ccc2c(CNCCc3ccco3)c(C(=O)O)n(Cc3ccc(F)cc3)c2c1	-7%	i	33	-19%	i	-3%
Nc1c(C(=O)Nc2cccc(Cl)c2)sc2nc3c(cc12)CN(Cc1ccccc1)CC3	0%	i	61*	-5%	i	11%
CSc1ncc(C(=O)Nc2ccccc2C(F)(F)F)c(-c2ccccc2)n1	-3%	i	?	-14%	i	89µM*
O=C(CSc1cn(CCNC(=O)c2ccccc2F)c2ccccc12)Nc1ccc(F)cc1	7%	i	91*	6%	i	3%
COc1cccc(CN2CCc3nc(Nc4ccc5c(c4)OCCO5)ncc3C2)c1OC	-1%	i	86*	-20%	i	5%
O=C(N/N=C/c1ccc(O)c(O)c1)c1cc2ccccc2cc1O	·	·	·	-17%[20.6 µM]	·	3%[12.6 µM]
O=C(Nc1ccc(-c2cn3cccnc3n2)cc1)c1cc(Br)ccc1Cl	-2%	i	83*	0%	i	0%
O=C(Nc1ccc(Br)cc1)c1cccc(C(=O)Nc2ccc(Br)cc2)c1	0%	i	71*	0%	i	8%
O=C1/C(=C/c2ccc(O)c(O)c2)Oc2ccccc21	·	·	·	?	·	28µM*
Fc1ccc(-c2ccc(CNc3nc(-c4ccccc4C(F)(F)F)nc4ccccc34)cc2)cc1C(F)(F)F	·	·	·	·	·	3%
O=C(Nc1ccc(F)c(C(F)(F)F)c1)Nc1nnc(-c2ccncc2)o1	·	·	·	·	·	14%
Cc1cc(N2CCCCC2)nc2ccc(NC(=O)c3ccc(F)cc3)cc12	1%	i	105*	?	i	1%
